The text below walks through data of PMC7862700, “An all-to-all approach to the identification of sequence-specific readers for epigenetic DNA modifications on cytosine”.

Common to all, as to experiment: DAPPL (digital affinity profiling via proximity ligation, sequencing); 10 mM Tris-HCl pH 7.5, 50 mM NaCl, 1 mM DTT, 4% glycerol, room temperature, 30 min; GST-TFs on glutathione beads, 16-mer random dsDNA library, 0.1% formaldehyde crosslink after washing; high values mean tight binding
Test [1] addresses HSF1 (Homo sapiens, UniProt Q00613 1-529). Particulars: protein: recombinant; tags: N-terminal GST; chain copies: 3; dsDNA, one strand shown. A digest of the protocol: (§1)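 Human transcription factors carrying a GST fusion were produced in yeast, bound to glutathione beads, tagged with DNA barcodes and pooled together with a tag-only sample. Each pool was held with 200 nmole of a random double-stranded 16-mer DNA library in Tris/NaCl/DTT/glycerol buffer for 30 min at room temperature, then washed, crosslinked in 0.1% formaldehyde, proximity-ligated with BsaI/T4 ligase (1 h, 37 °C), PCR-amplified and sequenced on an Illumina NextSeq500. Binding signal is the read frequency of each hexamer for a given factor divided by its frequency in the tag-only sample.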

Test [2] has as its target T1, SPIC (Homo sapiens, UniProt Q8N5J4 1-248).
T1 sequence: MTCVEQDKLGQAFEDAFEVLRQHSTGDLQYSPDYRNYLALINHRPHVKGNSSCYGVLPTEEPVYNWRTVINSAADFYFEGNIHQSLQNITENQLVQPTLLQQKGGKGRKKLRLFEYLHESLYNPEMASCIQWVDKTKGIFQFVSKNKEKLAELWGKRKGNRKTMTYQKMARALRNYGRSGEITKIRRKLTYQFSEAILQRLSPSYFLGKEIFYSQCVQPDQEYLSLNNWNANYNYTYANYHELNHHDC
Particulars: protein: recombinant; tags: N-terminal GST; dsDNA, one strand shown. Summed up:
as §1

For test [3], the target named is CRX (Homo sapiens, UniProt O43186 1-299). Particulars: protein: recombinant; tags: N-terminal GST; dsDNA, one strand shown. A digest of the protocol:
as §1

Test [4] concerns the target T2, ELK3 (Homo sapiens, UniProt P41970 1-407).
T2 sequence: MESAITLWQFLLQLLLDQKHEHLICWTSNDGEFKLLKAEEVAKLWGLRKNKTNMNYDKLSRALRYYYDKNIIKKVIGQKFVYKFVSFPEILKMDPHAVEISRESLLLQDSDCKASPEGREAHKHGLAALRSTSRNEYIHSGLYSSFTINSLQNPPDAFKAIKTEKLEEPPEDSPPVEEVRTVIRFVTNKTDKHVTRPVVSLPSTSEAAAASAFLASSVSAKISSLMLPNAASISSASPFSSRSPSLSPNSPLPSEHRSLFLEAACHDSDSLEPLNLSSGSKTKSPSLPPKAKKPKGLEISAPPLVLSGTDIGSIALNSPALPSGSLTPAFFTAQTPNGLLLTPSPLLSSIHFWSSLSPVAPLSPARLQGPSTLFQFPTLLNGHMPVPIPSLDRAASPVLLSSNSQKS
Particulars: protein: recombinant; tags: N-terminal GST; dsDNA, one strand shown. A digest of the protocol: as §1

The target in test [5] is T3, ELF3 (Homo sapiens, UniProt P78545 1-371).
T3 sequence: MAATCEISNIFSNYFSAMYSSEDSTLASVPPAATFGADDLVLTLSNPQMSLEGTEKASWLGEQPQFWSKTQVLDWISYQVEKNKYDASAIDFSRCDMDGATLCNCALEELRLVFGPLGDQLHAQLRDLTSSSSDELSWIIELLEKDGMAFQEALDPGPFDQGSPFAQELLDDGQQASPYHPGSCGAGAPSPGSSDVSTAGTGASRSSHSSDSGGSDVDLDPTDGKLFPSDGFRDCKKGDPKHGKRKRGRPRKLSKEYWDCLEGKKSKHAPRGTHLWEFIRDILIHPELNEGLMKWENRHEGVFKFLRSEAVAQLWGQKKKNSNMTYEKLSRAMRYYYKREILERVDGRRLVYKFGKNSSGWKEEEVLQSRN
Particulars: protein: recombinant; tags: N-terminal GST; dsDNA, one strand shown. A digest of the protocol:
as §1

Test [6] concerns the target T4, GABPA (Homo sapiens, UniProt Q06546 1-454).
T4 sequence: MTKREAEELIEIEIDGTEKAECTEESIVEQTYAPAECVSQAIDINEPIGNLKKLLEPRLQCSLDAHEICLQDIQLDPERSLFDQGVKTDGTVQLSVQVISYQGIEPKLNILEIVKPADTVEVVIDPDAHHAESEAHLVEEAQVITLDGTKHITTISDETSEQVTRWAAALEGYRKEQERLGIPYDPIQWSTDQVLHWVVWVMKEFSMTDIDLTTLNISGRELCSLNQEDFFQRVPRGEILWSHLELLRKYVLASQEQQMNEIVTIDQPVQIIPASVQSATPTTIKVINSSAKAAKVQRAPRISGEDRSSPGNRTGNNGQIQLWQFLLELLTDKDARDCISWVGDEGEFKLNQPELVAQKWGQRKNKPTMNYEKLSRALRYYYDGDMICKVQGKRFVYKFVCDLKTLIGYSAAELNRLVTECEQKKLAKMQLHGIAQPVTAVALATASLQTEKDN
Particulars: protein: recombinant; tags: N-terminal GST; dsDNA, one strand shown. Summed up: as §1

Test [7] deals with T5, ERG (Homo sapiens, UniProt P11308 1-479).
T5 sequence: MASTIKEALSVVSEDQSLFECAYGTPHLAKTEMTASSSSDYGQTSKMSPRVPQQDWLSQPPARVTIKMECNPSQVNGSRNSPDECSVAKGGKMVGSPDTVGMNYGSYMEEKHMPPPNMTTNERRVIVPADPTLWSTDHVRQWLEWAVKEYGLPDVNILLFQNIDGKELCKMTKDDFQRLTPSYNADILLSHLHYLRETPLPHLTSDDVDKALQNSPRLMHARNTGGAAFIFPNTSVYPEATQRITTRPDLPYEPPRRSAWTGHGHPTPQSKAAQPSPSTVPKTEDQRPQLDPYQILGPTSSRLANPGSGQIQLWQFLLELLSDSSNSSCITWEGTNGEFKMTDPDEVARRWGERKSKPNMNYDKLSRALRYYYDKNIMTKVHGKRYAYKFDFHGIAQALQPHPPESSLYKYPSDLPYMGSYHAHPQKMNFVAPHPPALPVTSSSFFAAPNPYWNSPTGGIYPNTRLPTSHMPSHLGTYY
Particulars: protein: recombinant; tags: N-terminal GST; dsDNA, one strand shown. A digest of the protocol: as §1

Test [8] concerns the target T6, ELK4 (Homo sapiens, UniProt P28324-2 1-405).
T6 sequence: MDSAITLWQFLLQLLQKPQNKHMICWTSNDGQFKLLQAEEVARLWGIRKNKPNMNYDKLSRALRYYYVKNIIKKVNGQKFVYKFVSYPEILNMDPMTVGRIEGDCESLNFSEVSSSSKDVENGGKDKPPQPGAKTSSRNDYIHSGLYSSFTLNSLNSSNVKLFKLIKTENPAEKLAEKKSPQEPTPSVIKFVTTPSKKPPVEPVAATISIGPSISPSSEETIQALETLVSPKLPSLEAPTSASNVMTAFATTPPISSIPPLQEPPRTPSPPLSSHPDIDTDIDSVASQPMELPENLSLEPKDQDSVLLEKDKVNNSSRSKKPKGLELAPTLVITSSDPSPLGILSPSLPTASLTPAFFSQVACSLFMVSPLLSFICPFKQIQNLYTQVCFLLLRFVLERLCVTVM
Particulars: protein: recombinant; tags: N-terminal GST; dsDNA, one strand shown. Summed up:
as §1

In test [9] the target is ETV1 (Homo sapiens, UniProt P50549 1-477). Particulars: protein: recombinant; tags: N-terminal GST; dsDNA, one strand shown. Summed up: as §1
Sequence of ETV1 (P50549 whole entry): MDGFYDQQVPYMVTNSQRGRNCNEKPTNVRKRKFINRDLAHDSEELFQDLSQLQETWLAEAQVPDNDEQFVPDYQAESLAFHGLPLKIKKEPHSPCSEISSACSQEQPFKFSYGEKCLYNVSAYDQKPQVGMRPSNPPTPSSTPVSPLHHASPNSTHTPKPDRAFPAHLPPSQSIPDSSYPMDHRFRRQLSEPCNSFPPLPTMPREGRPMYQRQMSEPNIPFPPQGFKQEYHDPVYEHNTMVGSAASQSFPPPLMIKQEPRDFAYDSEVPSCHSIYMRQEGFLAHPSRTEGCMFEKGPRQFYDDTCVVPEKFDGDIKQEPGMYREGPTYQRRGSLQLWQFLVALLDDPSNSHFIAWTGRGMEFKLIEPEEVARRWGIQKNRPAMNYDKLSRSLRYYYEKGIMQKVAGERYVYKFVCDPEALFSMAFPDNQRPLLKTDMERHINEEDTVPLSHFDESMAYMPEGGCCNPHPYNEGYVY
Test [10] deals with T7, ERF (Homo sapiens, UniProt P50548 1-548).
T7 sequence: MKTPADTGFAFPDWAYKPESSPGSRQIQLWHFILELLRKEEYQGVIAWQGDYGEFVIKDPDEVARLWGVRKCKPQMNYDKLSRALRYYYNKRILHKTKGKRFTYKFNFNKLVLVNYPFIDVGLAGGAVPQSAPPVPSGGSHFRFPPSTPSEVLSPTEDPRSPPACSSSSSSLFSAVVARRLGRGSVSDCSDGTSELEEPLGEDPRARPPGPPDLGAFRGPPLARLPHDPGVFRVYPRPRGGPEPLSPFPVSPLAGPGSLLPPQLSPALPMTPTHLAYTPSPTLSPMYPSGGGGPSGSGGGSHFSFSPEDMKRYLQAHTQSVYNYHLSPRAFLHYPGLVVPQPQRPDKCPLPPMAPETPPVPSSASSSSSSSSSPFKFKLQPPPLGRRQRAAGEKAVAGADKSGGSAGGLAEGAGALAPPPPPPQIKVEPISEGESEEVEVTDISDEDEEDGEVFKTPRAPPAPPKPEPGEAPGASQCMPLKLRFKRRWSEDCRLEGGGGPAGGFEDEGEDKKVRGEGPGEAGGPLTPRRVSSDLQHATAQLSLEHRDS
Particulars: protein: recombinant; tags: N-terminal GST; dsDNA, one strand shown. A digest of the protocol: as §1

The target in test [11] is T8, ETS2 (Homo sapiens, UniProt P15036 1-469).
T8 sequence: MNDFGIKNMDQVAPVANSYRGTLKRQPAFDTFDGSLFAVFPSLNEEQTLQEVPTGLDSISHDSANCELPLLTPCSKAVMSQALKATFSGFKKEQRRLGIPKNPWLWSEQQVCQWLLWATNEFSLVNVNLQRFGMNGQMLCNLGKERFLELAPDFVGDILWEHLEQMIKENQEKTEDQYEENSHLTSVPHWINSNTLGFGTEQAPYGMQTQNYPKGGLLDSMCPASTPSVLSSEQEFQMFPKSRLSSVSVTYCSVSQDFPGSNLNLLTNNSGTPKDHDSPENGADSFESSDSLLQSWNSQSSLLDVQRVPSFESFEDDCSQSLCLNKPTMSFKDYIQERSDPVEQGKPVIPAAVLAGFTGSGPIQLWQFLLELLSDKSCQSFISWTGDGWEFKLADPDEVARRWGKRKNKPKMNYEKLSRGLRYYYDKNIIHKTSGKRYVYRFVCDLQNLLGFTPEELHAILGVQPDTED
Particulars: protein: recombinant; tags: N-terminal GST; dsDNA, one strand shown. Summed up:
as §1

The target in test [12] is T9, ETV7 (Homo sapiens, UniProt Q9Y603 1-341).
T9 sequence: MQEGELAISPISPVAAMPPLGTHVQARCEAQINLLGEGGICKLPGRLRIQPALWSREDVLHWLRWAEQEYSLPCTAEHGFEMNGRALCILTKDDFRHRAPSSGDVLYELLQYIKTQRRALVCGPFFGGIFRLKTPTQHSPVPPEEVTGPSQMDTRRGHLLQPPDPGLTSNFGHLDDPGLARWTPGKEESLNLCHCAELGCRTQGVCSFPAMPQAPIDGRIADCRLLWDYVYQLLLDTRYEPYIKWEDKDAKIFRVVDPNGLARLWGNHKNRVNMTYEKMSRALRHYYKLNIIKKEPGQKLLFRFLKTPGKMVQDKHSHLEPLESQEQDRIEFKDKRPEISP
Particulars: protein: recombinant; tags: N-terminal GST; dsDNA, one strand shown. A digest of the protocol: as §1

Test [13] deals with T10, ELF5 (Homo sapiens, UniProt Q9UKW6-2 1-255).
T10 sequence: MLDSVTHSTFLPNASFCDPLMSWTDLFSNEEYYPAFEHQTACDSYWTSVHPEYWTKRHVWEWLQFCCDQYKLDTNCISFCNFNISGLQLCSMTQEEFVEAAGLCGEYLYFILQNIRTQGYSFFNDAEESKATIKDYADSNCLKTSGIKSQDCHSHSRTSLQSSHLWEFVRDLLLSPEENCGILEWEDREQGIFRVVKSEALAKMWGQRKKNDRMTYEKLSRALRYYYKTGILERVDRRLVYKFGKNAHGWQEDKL
Particulars: protein: recombinant; tags: N-terminal GST; dsDNA, one strand shown. Summed up: as §1

Sequence of HSF1 (Q00613 whole entry, the tested form may be a part): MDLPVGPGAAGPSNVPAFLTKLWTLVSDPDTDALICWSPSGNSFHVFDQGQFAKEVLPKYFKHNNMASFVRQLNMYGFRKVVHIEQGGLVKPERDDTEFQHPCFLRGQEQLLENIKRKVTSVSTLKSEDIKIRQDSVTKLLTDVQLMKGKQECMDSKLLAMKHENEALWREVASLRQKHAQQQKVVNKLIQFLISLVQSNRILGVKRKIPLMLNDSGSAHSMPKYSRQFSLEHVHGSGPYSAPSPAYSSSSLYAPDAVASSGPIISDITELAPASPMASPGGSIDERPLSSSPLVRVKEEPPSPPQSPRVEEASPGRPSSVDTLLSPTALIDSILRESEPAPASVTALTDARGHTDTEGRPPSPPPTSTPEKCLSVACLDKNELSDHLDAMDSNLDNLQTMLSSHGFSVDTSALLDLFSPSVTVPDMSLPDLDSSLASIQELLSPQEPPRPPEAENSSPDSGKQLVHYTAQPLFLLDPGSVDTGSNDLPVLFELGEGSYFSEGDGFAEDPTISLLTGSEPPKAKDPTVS
Sequence of CRX (O43186 whole entry): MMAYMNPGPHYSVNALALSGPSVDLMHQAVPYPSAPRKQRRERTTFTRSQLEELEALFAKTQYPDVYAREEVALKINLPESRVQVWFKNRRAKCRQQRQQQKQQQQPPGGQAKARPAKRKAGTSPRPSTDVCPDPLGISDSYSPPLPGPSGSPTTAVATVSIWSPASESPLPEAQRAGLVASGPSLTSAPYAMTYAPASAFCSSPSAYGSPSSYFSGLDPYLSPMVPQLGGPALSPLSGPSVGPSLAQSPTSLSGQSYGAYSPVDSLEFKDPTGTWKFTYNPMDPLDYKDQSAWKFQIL

For the sequence TTGAGA, the binding signal was 1.06 fold enrichment (6-mer frequency, TF over GST control) in test [1]; 1.02 fold enrichment (6-mer frequency, TF over GST control) in [2]; 1.02 fold enrichment (6-mer frequency, TF over GST control) in test [3].

CCAGCA: the binding signal in test [4] is 1 fold enrichment (6-mer frequency, TF over GST control); in [1], 1.21 fold enrichment (6-mer frequency, TF over GST control); in [2] it was 1.1 fold enrichment (6-mer frequency, TF over GST control); in test [5], 1.06 fold enrichment (6-mer frequency, TF over GST control).

For the sequence AGGCTT, the binding signal in [6] is 1.02 fold enrichment (6-mer frequency, TF over GST control); in test [7], 1.04 fold enrichment (6-mer frequency, TF over GST control); in test [4] it was 1.05 fold enrichment (6-mer frequency, TF over GST control); in test [1], 1.24 fold enrichment (6-mer frequency, TF over GST control); in test [8], 1.02 fold enrichment (6-mer frequency, TF over GST control); in test [5], 1.11 fold enrichment (6-mer frequency, TF over GST control). Moreover, the binding signal in test [3] is 1.74 fold enrichment (6-mer frequency, TF over GST control); in test [9] it was 1 fold enrichment (6-mer frequency, TF over GST control); in test [10], 1.02 fold enrichment (6-mer frequency, TF over GST control); in [11], 1.04 fold enrichment (6-mer frequency, TF over GST control); in [12], 1.08 fold enrichment (6-mer frequency, TF over GST control); in test [13], 1.02 fold enrichment (6-mer frequency, TF over GST control).
